D2 PAM-1: D2 dopamine receptor (human) potentiation. P14416. HEK293 T-REx D2, calcium flux, EC20 dopamine potentiation. potentiation, % at 10 µM. hit rate 0.34% among 340,000. AID 485347;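 active = potentiation over 3 SD above the plate norm, cut at about 30% in these data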
Target sequence (P14416 whole entry, looked up): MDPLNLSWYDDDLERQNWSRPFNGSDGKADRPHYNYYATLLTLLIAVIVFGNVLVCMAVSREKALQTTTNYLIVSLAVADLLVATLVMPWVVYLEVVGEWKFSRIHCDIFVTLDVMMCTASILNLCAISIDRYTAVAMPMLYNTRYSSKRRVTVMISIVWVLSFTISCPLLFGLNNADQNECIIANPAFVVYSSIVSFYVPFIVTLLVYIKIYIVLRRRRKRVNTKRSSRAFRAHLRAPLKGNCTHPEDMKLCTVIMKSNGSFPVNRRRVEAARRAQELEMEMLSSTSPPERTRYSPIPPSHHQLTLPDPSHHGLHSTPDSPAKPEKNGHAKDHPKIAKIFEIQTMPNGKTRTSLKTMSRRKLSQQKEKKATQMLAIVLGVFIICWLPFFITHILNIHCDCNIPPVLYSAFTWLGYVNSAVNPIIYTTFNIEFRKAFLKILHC
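Cells plated with tetracycline inducer and held overnight at 30 C; calcium dye loaded 30–90 min at room temperature; baseline taken, compound added and read 180 s; EC20 dopamine then added and read 180 s.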
D2 ag-1: D2 dopamine receptor (human) agonism. P14416. AID 485358. activation, % at 2 µM. HEK293 T-REx D2 cells, calcium flux agonist mode. hit rate 0.53% among 340,000;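 active = activation over 3 SD above normal in the single-dose calcium agonist read, cut at about 30% in these data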
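Tetracycline-induced HEK293 Trex cells with D2 receptor force-coupled to calcium signaling, plated overnight at 30 C and loaded with no-wash calcium dye. Calcium flux read kinetically for 180 s after compound addition; responses flag agonists.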
D2 ag-2: agonists of human D2 dopamine receptor (beta-arrestin) | DiscoveRx PathHunter D2 beta-arrestin, luminescence, 90 min; 100% = 57 uM dopamine signal | AID 624465 | P14416 | hit rate 0.084% among 360,000 | activation, % (concentration not given with the values); in the data active = activation above about 40%; inconclusive = between about 15% and that limit
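DiscoveRx PathHunter D2 beta-arrestin cells (2,100/well) attached overnight, then compound-stimulated 90 min at 37 C in HBSS/10 mM HEPES/0.1% Tween-20 buffer; beta-galactosidase complementation read by luminescence after 1 h at ambient temperature. Dopamine 57 uM final (EC100) as control.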
D2 PAM-2: human D2 receptor positive allosteric modulation; P14416; DiscoveRx D2 beta-arrestin cells, luminescence, 90 min; 100% = 57 uM dopamine signal; potentiation, % (concentration not given with the values); hit rate 0.23% among 360,000; AID 624464; in the data active = potentiation above about 50%; inconclusive = mostly about 30% to 49%
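PathHunter D2 cells, attached overnight at 37 deg C, received compound in DMSO plus dopamine at EC20 (50 nM final) for 90 min at 37 deg C. Beta-arrestin recruitment was read as luminescence after 1 h with detection reagent at ambient temperature.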
D2 antagonist: antagonists of human D2 dopamine receptor | HEK293 TREx D2 cells, calcium flux, dopamine EC80 | hit rate 2% among 340,000 | P14416 | AID 485344 | inhibition, % at 10 µM; in the data active = inhibition above about 30%; inactive = below that, where a call was filed
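Tetracycline-induced HEK293 TREx cells expressing D2 receptor forced-coupled to calcium signalling, loaded with no-wash calcium dye. Compounds added and calcium flux read 180 s, then dopamine added at EC80 and read a further 180 s.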
Each line names hits and unclear results; the compound was inactive in the other large screens. In the library only some 2.4% were active in any assay of this set; here they are far more common.

Cc1nnc(NC(=O)NC(C)N2C(=O)C3C4C=CC(C4)C3C2=O)s1 (stereo unspecified)	none
Cc1ccc(-n2c(=O)c3c(c4cc(C)ccc4n3C)n(CC(=O)Nc3ccc(F)cc3)c2=O)cc1	none (no result: D2 ag-2, D2 PAM-2, D2 antagonist)
Cc1ccc(OCC(O)CN2CCN(c3ccc(C)cc3)CC2)cc1 (stereo unspecified)	D2 antagonist 53
Cc1ccc(C(=O)N/N=C\c2ccc(-c3ccc([N+](=O)[O-])cc3)o2)cn1	none
Cc1nnc(NC(=O)c2ccc(S(=O)(=O)N3CCCCCC3)cc2)o1	none
Cc1cc(NC(=O)CN2C(=O)N(C)C3(CCCCC3)C2=O)ccc1Br	D2 antagonist 33
O=C(O)c1nn(CCOc2cccc(Cl)c2)c(=O)c2ccccc12	none
COC(=O)CN1C(c2ccc(Cl)cc2)=Nc2ccc(Cl)cc2C1c1ccccc1 (stereo unspecified)	D2 antagonist 48.9
COc1ccc(C)cc1-n1nnc(-c2nc(-c3ccccc3Cl)no2)c1N	none (no result: D2 ag-2, D2 PAM-2, D2 antagonist)
COc1ccc(C2/C=C\CN(C(=O)c3ccc(C)cc3)[C@H](Cc3ccccc3)C(=O)N2Cc2ccc(F)cc2)cc1 (stereo partly specified)	D2 antagonist 41
COC(=O)COc1ccc2oc(-c3ccc(OC)cc3)cc(=O)c2c1	none (no result: D2 ag-2, D2 PAM-2, D2 antagonist)
Cc1nc2ccn(Cc3cccs3)c(=O)c2cc1C(=O)N1CCN(c2ccccc2)CC1	none (no result: D2 ag-2, D2 PAM-2, D2 antagonist)
C=CCN1C2CCCC1CC(NC(=O)Nc1cccc(C(C)=O)c1)C2 (stereo unspecified)	D2 antagonist 33.2
CN1CCN(Cc2nc(N)nc(Nc3ccc4c(c3)OCCO4)n2)CC1	none
O=[N+]([O-])c1nn(-c2cccc(Cl)c2)n(O)c1=NCc1cccnc1	D2 ag-2 inconclusive, D2 PAM-2 59
CC(C)CCn1c(-c2nonc2N)nc2ccccc21	D2 PAM-1 33
C/C(CC(=O)Nc1ccc2c(c1)OCCO2)=N\NC(=O)C(=O)Nc1ccccc1C	D2 antagonist 32.0
Cc1cccc(N2CCN(S(=O)(=O)c3ccc(-c4cnc(C5CC5)o4)cc3)CC2)c1C	none (no result: D2 ag-2, D2 PAM-2, D2 antagonist)
CC(=O)Nc1ccc(N2CCCC2)cc1	none
O[Si](CCCN1CCCCC1)(c1ccc(F)cc1)C1CCCCC1 (stereo unspecified)	D2 antagonist 124.3
CSc1ccc(CCNC(=O)Cn2c(C)c3cnn(-c4ccccc4)c(=O)c3c2C)cc1	none (no result: D2 ag-1, D2 ag-2, D2 PAM-2, D2 antagonist)
CCc1ccccc1NC(=O)/C(C#N)=C\c1ccc(Sc2ccccc2)o1	D2 PAM-1 40
CCOc1ccc(CNC(=O)CCC(=O)N2CC(C)Sc3ccccc32)cc1 (stereo unspecified)	none (no result: D2 ag-2, D2 PAM-2, D2 antagonist)
CCOc1ccc(CCNC(=O)c2sc3nc4n(c(=O)c3c2C)CCC4)cc1OCC	D2 antagonist 30
CCCn1c(N)c(Sc2ccccc2)c(=O)n(CCC)c1=O	D2 antagonist 49
C=CCn1c(SCC(=O)N2c3ccccc3Sc3ccccc32)nnc1-c1ccco1	none
Cc1cccc(NC(=O)c2nc[nH]c2C(=O)N2CCC(C)CC2)c1	D2 antagonist 39
CC(=O)Oc1ccc(Oc2ccc(-c3noc(C)n3)cc2)cc1	D2 PAM-1 33.2
CC(C)COP(=O)(OCC(C)C)C(O)c1ccc(F)cc1 (stereo unspecified)	none
O=c1cc(-c2ccccc2)oc2cc(OCc3ccccc3)cc(O)c12	D2 antagonist 51
CCNC(=O)C1(C)CCN(Cc2ccccc2-c2ccccc2)C1 (stereo unspecified)	none (no result: D2 PAM-1, D2 ag-1, D2 antagonist)
CCn1cc(C(=O)N2CCOCC2)c(=O)c2cc(S(=O)(=O)N(C)C3CCCCC3)ccc21	D2 PAM-1 32
O=C(c1ccc2c(c1)N(Cc1cccc(Cl)c1)C(=O)c1ccccc1S2=O)N1CCN(c2cccc(C(F)(F)F)c2)CC1 (stereo unspecified)	none (no result: D2 ag-2, D2 PAM-2, D2 antagonist)
O=C(Cc1cccs1)Nc1c(C(=O)Nc2ccc(F)cc2)oc2ccccc12	none (no result: D2 ag-2, D2 PAM-2, D2 antagonist)
O=C1CCSc2ccc(Cl)cc2N1Cc1cccc(Cl)c1	D2 antagonist 33
O=C1CC[C@@H](OCc2ccccc2)CCN1CC[C@H](Sc1ccccc1)c1ccccc1	none
O=S(=O)(CCn1cccc1)CCn1cccc1	D2 PAM-1 30
Cn1c(=O)c(NCCO)c2c3c(cccc31)C(=O)c1ccccc1-2	D2 ag-1 126.4, D2 antagonist 82.4
Cc1ccccc1OCc1nc(-c2ccc(NC(=O)c3ccco3)cc2)no1	D2 PAM-1 43
COc1ccc(NC(=O)N2CCCC(CCC(=O)N(C)CCc3ccccn3)C2)cc1 (stereo unspecified)	none
COc1cc(OC)cc(C(=O)NCC2CCCN(Cc3ccc(SC)cc3)C2)c1 (stereo unspecified)	D2 antagonist 51
COC(=O)c1[nH]c2cccc(OC)c2c1NC(=O)CCN1CCN(c2cccc(Cl)c2)CC1	D2 antagonist 38 (no result: D2 ag-2, D2 PAM-2)
O=Nc1c(O)c2ccccc2c2ccccc12	D2 PAM-2 67 (no result: D2 PAM-1, D2 ag-1, D2 antagonist)
COc1ccc2c(c1)Sc1ccccc1N2CCN(C)C	D2 antagonist 40.0 (no result: D2 PAM-1)
S=c1nc(-c2ccccc2)n(CCCN2CCOCC2)c2c1CCCC2	none
S=c1[nH]nc(-c2ccccc2)n1/N=C/c1ccc(Cl)cc1	none
COc1ccc([C@H]2CC(=O)C=C(c3cccc(CO)c3)C2)cc1OC	none
CCC(=O)N1CCc2cc(CNC(=O)c3cccc(N(C)C)c3)ccc21	none (no result: D2 ag-2, D2 PAM-2, D2 antagonist)
Cc1cc2oc(=O)cc(CN3CCCCC3C)c2cc1Cl (stereo unspecified)	none
COc1cccc(NC(=S)Nc2cc(C)cc(C)n2)c1	D2 antagonist 44.4
O=C(CSCc1cccc(Br)c1)N/N=C/c1ccc2c(c1)OCO2	D2 antagonist 33
Cc1cccc(NC(=O)Cn2c(=O)n(CCCS(=O)(=O)C3CCCCC3)c(=O)c3ccccc32)c1	none (no result: D2 ag-1, D2 ag-2, D2 PAM-2, D2 antagonist)
CCOc1ccc(S(=O)(=O)N(C(=O)c2ccco2)c2cc3sc(=O)oc3c3ccccc23)cc1	D2 ag-2 inconclusive, D2 PAM-2 150
Nc1c(C(=O)c2ccccc2)sc2nsc(SCCN3CCOCC3)c12	D2 ag-1 31.8
CC(=O)Nc1ccc(S(=O)(=O)NCC2CCCO2)cc1 (stereo unspecified)	none (no result: D2 PAM-1, D2 ag-1, D2 antagonist)
Cc1ccccc1OCc1nc2ccc(S(=O)(=O)N3CCOCC3)cc2[nH]1	none
COc1ccccc1N1CCN(C(=O)c2c(C)oc3ncn(C)c(=O)c23)CC1	none (no result: D2 ag-2, D2 PAM-2, D2 antagonist)
CCOc1ccc(N(C(=O)c2snc(C(N)=O)c2N)C(C(=O)NC2CCCC2)C(C)C)cc1 (stereo unspecified)	D2 PAM-1 31.0
O=C1C2C3C=CC(C4CC34)C2C(=O)N1/N=C/c1cccs1 (stereo unspecified)	D2 PAM-2 61
CCCOc1ccc(CNC(=O)c2ccc3c(c2)N(CC)CCS3)cc1	D2 antagonist 50
COc1ccc(NC(=O)CCN2C(=O)c3ccncc3C2=O)cc1OC	D2 antagonist 34
O=C(Cn1cc([N+](=O)[O-])cn1)N1CCc2ccccc21	none

Source: PubChem
